{
  "source": "PubChem BioAssay",
  "note": "Active and inactive are the calls of the source.",
  "data": [
    {"experiment": "budding yeast growth changes without added modifier – OD600, strain BY4716, 24 h, basal condition, primary screen (AID 1173)", "settings": "S. cerevisiae BY4716 growth, OD600, 24 h; higher = more signal, called active from +8 up or from −8 down", "values": [
      {"compound": "COCCn1c(C(=O)N2CCCC2)cc2c1C[C@H]1CN(C(=O)c3ccccc3)[C@@](Cc3ccccc3)(C(=O)OC)[C@@H]21", "z-score": "0.859 (inactive)"},
      {"compound": "CCCC[C@@H](O)C1=C(COC)Cn2c(=O)n(-c3ccccc3)c(=O)n2[C@H]1CO", "z-score": "-1.86 (inactive)"},
      {"compound": "CN(C)C(=O)[C@]1(Cc2ccccc2)N=C(c2ccc(OCCCO)cc2)O[C@@H]1c1ccccc1", "z-score": "-1.32 (inactive)"},
      {"compound": "COc1ccc([Si](C)(C)[C@H]2[C@H](CCO)O[C@@]3(C(=O)N(Cc4ccc(N5CCOC5=O)cc4)c4ccccc43)[C@@H]2C)cc1", "z-score": "2.47 (inactive)"},
      {"compound": "C=CCC(OC(C)=O)[C@@H]1[C@@H](N(Cc2cccc3ccccc23)C(=O)c2ccc(-c3ccccc3)cc2)c2cc(OCCCO)ccc2N1C(=O)c1ccc2ccccc2n1", "note": "(stereo partly drawn)", "z-score": "0.493 (inactive)"},
      {"compound": "C=CC[C@@]1(C(=O)O)N=C(c2ccc(OCCCO)cc2)O[C@@H]1c1ccccc1CN=[N+]=[N-]", "z-score": "-2.58 (inactive)"},
      {"compound": "COC(=O)c1c(CC[C@@H](CO)NC(=O)N[C@@H](Cc2ccccc2)Cn2cc(-c3cncn3C)nn2)oc(C(C)=O)c1C(=O)OC", "z-score": "-0.615 (inactive)"},
      {"compound": "COC(=O)Cn1c(C(=O)N(C)C)cc2c1C[C@H]1CN(C(=O)c3ccccc3)[C@@](Cc3ccc(OC)cc3)(C(=O)OC)[C@@H]21", "z-score": "1.15 (inactive)"},
      {"compound": "CCCC=C(CCC)[C@@H](NS(=O)(=O)c1ccc(Cl)cc1)c1ccccc1", "z-score": "0.733 (inactive)"},
      {"compound": "COc1ccc(CCNC(=O)[C@@H]2c3ccccc3C(=O)N(CC34CC5CC(CC(C5)C3)C4)[C@H]2c2ccc(CO)cc2)cc1", "z-score": "-0.547 (inactive)"},
      {"compound": "NC(=O)N1C(=O)C2C(C1=O)C1C=C(CCCO)C2C(c2ccc(CN3CCCC3)cc2)N1Cc1cccc(OC(F)(F)F)c1", "note": "(stereo not drawn)", "z-score": "-0.491 (inactive)"},
      {"compound": "COc1ccc([Si](C)(C)[C@H]2[C@H](CCn3cc([C@H](O)c4ccccc4)nn3)O[C@@]3(C(=O)N(c4ccccc4)c4ccccc43)[C@@H]2C)cc1", "z-score": "0.885 (inactive)"},
      {"compound": "CCCC=C(CCC)[C@@H](NC(=O)c1ccccc1)c1ccc(C(=O)OC)cc1", "z-score": "-0.366 (inactive)"}
    ]},
    {"experiment": "viability profiling in MM1S myeloma cells – cell-based, resazurin fluorescence, basal, 24 h, PK04 Diversity Set, profiling panel (AID 1174);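 also: MM1S multiple myeloma cell line; test concentration not given here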", "settings": "higher = more signal, called active from +8 up or from −8 down", "values": [
      {"compound": "COC(=O)[C@@]1(Cc2ccc(F)cc2)[C@H]2c3cc(C(=O)N(C)C)n(CCN4CCOCC4)c3C[C@H]2CN1C(=O)c1ccccc1", "z-score": "-0.663 (inactive)"},
      {"compound": "C[N+](C)(C)CCCCCCNC(=O)[C@@H]1C[C@@H]2C(=O)N[C@@H](Cc3ccccc3)C(=O)N2[C@@H]1c1ccc(O)cc1", "z-score": "0.224 (inactive)"},
      {"compound": "CO[C@H]1O[C@H](CO)[C@@H](OC(=O)Nc2ccc(C(F)(F)F)cc2)[C@H](OC(=O)Nc2ccccc2-c2ccccc2)[C@@H]1OC(=O)Nc1ccccc1-c1ccccc1", "z-score": "-1.74 (inactive)"},
      {"compound": "C=C(CCCC)/C(=C/C[C@H](OC(C)=O)c1cccc(OCCO)c1)c1cc(C(=O)OC)ccc1OC", "z-score": "1.44 (inactive)"},
      {"compound": "COc1ccc([Si](C)(C)[C@H]2[C@H](CCn3cc([C@H](O)c4ccccc4)nn3)O[C@@]3(C(=O)N(C)c4c(Br)cc(C)cc43)[C@@H]2C)cc1", "z-score": "-3.29 (inactive)"},
      {"compound": "COCCOC(=O)N1C(=O)[C@@]2(c3cc(C#CC4(O)CCCCCC4)ccc31)[C@H](C(=O)N1CCc3cc(OC)c(OC)cc3C1)[C@H]1C(=O)O[C@H](c3ccccc3)[C@H](c3ccccc3)N1[C@@H]2c1ccc(O)cc1", "z-score": "-0.263 (inactive)"},
      {"compound": "C=CCOC(=O)[C@H]1[C@@H]2C(=O)O[C@@H](c3ccccc3)[C@@H](c3ccccc3)N2[C@@H](c2ccc(OCCOC(=O)[C@H]3C[C@H]4C(=O)NCC(=O)N4[C@H]3c3ccc(O)cc3)cc2)[C@]12C(=O)Nc1ccc(I)cc12", "z-score": "0.478 (inactive)"},
      {"compound": "COCCOC(=O)N1C(=O)[C@@]2(c3cc(C#CC4=CCCCC4)ccc31)[C@H](c1ccc(OCCO)cc1)N1[C@H](c3ccccc3)[C@H](c3ccccc3)OC(=O)[C@H]1[C@@H]2C(=O)N1CCCCCCC1", "z-score": "-0.168 (inactive)"},
      {"compound": "CCOC(=O)C1=C(C(=O)OCC)N(S(=O)(=O)CC[Si](C)(C)C)[C@H](c2ccccc2)CC1", "z-score": "-2.4 (inactive)"},
      {"compound": "C=CCC(OC(C)=O)[C@@H]1[C@@H](N(Cc2cc3ccccc3o2)C(=O)c2ccc(-c3ccccc3)cc2)c2cc(OCCCO)ccc2N1C(=O)c1ccc2ccccc2n1", "note": "(stereo partly drawn)", "z-score": "0.943 (inactive)"},
      {"compound": "O=C1O[C@@H](c2ccccc2)[C@@H](c2ccccc2)N2[C@@H](c3ccc(O)cc3)[C@]3(C(=O)Nc4ccc(C#CC5=CCCCC5)cc43)[C@@H](C(=O)N3CCCCCCC3)[C@H]12", "z-score": "0.158 (inactive)"},
      {"compound": "COCCOC(=O)N1C(=O)[C@@]2(c3cc(C#CCC(C(=O)OC)C(=O)OC)ccc31)[C@H](C(=O)N1CCc3cc(OC)c(OC)cc3C1)[C@H]1C(=O)O[C@H](c3ccccc3)[C@H](c3ccccc3)N1[C@@H]2c1ccc(O)cc1", "z-score": "-0.0494 (inactive)"},
      {"compound": "C=C(/C(=C/C[C@H](OC(=O)c1ccncc1)c1ccccc1OCCO)c1cc(C(=O)OC)ccc1OC)C(C)C", "z-score": "-0.493 (inactive)"},
      {"compound": "NCCCC[C@@H]1NC(=O)[C@H]2C[C@@H](C(=O)O)[C@@H](c3cccc(OCCO)c3)N2C1=O", "z-score": "0.152 (inactive)"},
      {"compound": "CCCCN1CC=CC23O[C@@H]4/C=C\\CCC(C)OC(=O)C4[C@H]2C(=O)N(C(C)CO)[C@@H]3C1=O", "note": "(stereo partly drawn)", "z-score": "-0.289 (inactive)"},
      {"compound": "CC(=O)c1ccc(C(O)C2C=CC3C(=O)NC(=O)C3N2Nc2ccc(Cl)cc2Cl)cc1", "note": "(stereo not drawn)", "z-score": "-1.35 (inactive)"},
      {"compound": "C[N+](C)(C)CCCC[C@@H]1NC(=O)[C@H]2C[C@@H](C(=O)NCCCCCNC(=O)CS)[C@@H](c3ccc(O)cc3)N2C1=O", "z-score": "0.469 (inactive)"},
      {"compound": "CN(C)CCCCNC(=O)[C@H]1C[C@H]2C(=O)N[C@@H](Cc3ccccc3)C(=O)N2[C@H]1c1cccc(OCCO)c1", "z-score": "1.38 (inactive)"},
      {"compound": "NC(=O)NCC#Cc1ccc2c(c1)[C@]1(C(=O)N2)[C@H](C(=O)Nc2nc3ccccc3s2)[C@H]2C(=O)O[C@H](c3ccccc3)[C@H](c3ccccc3)N2[C@@H]1c1ccc(OCCO)cc1", "z-score": "0.365 (inactive)"},
      {"compound": "CC(C)CNC(=O)[C@@H]1c2ccccc2C(=O)N(Cc2ccccc2Cl)[C@H]1c1ccc(CO)cc1", "z-score": "0.552 (inactive)"},
      {"compound": "C=CCNC(=O)[C@H]1[C@@H]2C(=O)O[C@@H](c3ccccc3)[C@@H](c3ccccc3)N2[C@@H](c2ccc(O)cc2)[C@]12C(=O)Nc1ccc(C#CC3=CCCCC3)cc12", "z-score": "-2.44 (inactive)"},
      {"compound": "CN(C)C(=O)[C@]1(Cc2ccccc2CN=[N+]=[N-])N=C(c2ccc(OCCCO)cc2)O[C@@H]1c1ccccc1N=[N+]=[N-]", "z-score": "-1.54 (inactive)"},
      {"compound": "COCCn1c(C(=O)N2CCCC2)cc2c1C[C@H]1CN(C(=O)c3ccccc3)[C@@](Cc3ccccc3)(C(=O)OC)[C@@H]21", "z-score": "-0.738 (inactive)"},
      {"compound": "CCCC[C@@H](O)C1=C(COC)Cn2c(=O)n(-c3ccccc3)c(=O)n2[C@H]1CO", "z-score": "-0.0278 (inactive)"},
      {"compound": "CN(C)C(=O)[C@]1(Cc2ccccc2)N=C(c2ccc(OCCCO)cc2)O[C@@H]1c1ccccc1", "z-score": "0.324 (inactive)"},
      {"compound": "COc1ccc([Si](C)(C)[C@H]2[C@H](CCO)O[C@@]3(C(=O)N(Cc4ccc(N5CCOC5=O)cc4)c4ccccc43)[C@@H]2C)cc1", "z-score": "-2.66 (inactive)"},
      {"compound": "C=CCC(OC(C)=O)[C@@H]1[C@@H](N(Cc2cccc3ccccc23)C(=O)c2ccc(-c3ccccc3)cc2)c2cc(OCCCO)ccc2N1C(=O)c1ccc2ccccc2n1", "note": "(stereo partly drawn)", "z-score": "0.623 (inactive)"},
      {"compound": "C=CC[C@@]1(C(=O)O)N=C(c2ccc(OCCCO)cc2)O[C@@H]1c1ccccc1CN=[N+]=[N-]", "z-score": "0.747 (inactive)"},
      {"compound": "COC(=O)c1c(CC[C@@H](CO)NC(=O)N[C@@H](Cc2ccccc2)Cn2cc(-c3cncn3C)nn2)oc(C(C)=O)c1C(=O)OC", "z-score": "0.448 (inactive)"},
      {"compound": "COC(=O)Cn1c(C(=O)N(C)C)cc2c1C[C@H]1CN(C(=O)c3ccccc3)[C@@](Cc3ccc(OC)cc3)(C(=O)OC)[C@@H]21", "z-score": "-0.667 (inactive)"},
      {"compound": "CCCC=C(CCC)[C@@H](NS(=O)(=O)c1ccc(Cl)cc1)c1ccccc1", "z-score": "0.604 (inactive)"},
      {"compound": "COc1ccc(CCNC(=O)[C@@H]2c3ccccc3C(=O)N(CC34CC5CC(CC(C5)C3)C4)[C@H]2c2ccc(CO)cc2)cc1", "z-score": "-1.05 (inactive)"},
      {"compound": "NC(=O)N1C(=O)C2C(C1=O)C1C=C(CCCO)C2C(c2ccc(CN3CCCC3)cc2)N1Cc1cccc(OC(F)(F)F)c1", "note": "(stereo not drawn)", "z-score": "-0.504 (inactive)"},
      {"compound": "COc1ccc([Si](C)(C)[C@H]2[C@H](CCn3cc([C@H](O)c4ccccc4)nn3)O[C@@]3(C(=O)N(c4ccccc4)c4ccccc43)[C@@H]2C)cc1", "z-score": "-1.82 (inactive)"},
      {"compound": "CCCC=C(CCC)[C@@H](NC(=O)c1ccccc1)c1ccc(C(=O)OC)cc1", "z-score": "0.286 (inactive)"}
    ]}
  ]
}
